# PubChem BioAssay
# Several values for one entry are separate records, joined by “and”; a condition that tells them apart may be missing. Identical values can stand only once. Inconclusive results are not listed. For part of these data: Results with a measured potency or affinity are listed apart. Activity calls are given as the source filed them. Unless noted, the limit is not given here; nearly all actives have AC50 up to about 30 µM.
# Tests used:
# [1] = EMT-state selective cytotoxicity in co-culture – imaging, PC-3E GFP, TEM4-18 mCherry, primary screen (AID 1345086;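 active = compounds killing one labelled cell type while sparing the other, by normalised counts and ratio limits, not self-fluorescent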;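 as to all read-outs here: cells exposed to compound for 72 h before imaging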;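 as to red/green cell ratio (normalised): normalised mesenchymal count divided by normalised epithelial count so high means epithelial killing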); details: PC-3E GFP / TEM4-18 mCherry co-culture, imaging cell counts, at 1 µM; for red/green cell ratio (normalised): actives lie on both sides, counts scaled to control wells, 1 = unselective
# [2] = blockers of polyQ-driven CASP3 activation – cell-based (AID 1583); details: polyglutamine-induced caspase-3 activation, cell assay; stronger effect = higher value;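 tested at 10 µM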
# [3] = yeast 75Q aggregation reduction – 75Q-TubU reporter (AID 1593); details: Yeast 75Q polyglutamine aggregation reporter
# [4] = restoration of touch response, mutant HTT neurons – whole organism, C. elegans mechanosensory neurons, N-terminal huntingtin (AID 1599); details: C. elegans polyQ-huntingtin mechanosensory neurons, stronger effect = higher value
# [5] = blockers of cytochrome c efflux from mitochondria – biochemical, purified mitochondria (AID 1603); details: stronger effect = lower value;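 also: mouse liver mitochondria challenged with calcium chloride; signal normalized to the plate average as 100%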
# [6] = polyglutamine aggregate formation blockers (AID 1604); details: polyglutamine-induced protein aggregation inhibition assay; stronger effect = higher value; tested at 2.5 µM
# [7] = rescue of PC12 cells from polyQ htt toxicity – LDH release (AID 1610); details: PC12 mutant huntingtin toxicity, final LDH at 4 uM, stronger effect = lower value
# [8] = glutamate transport activators, MN-1 cells, MN-1 cell line (AID 1612); details: MN-1 motor neuron cells, stronger effect = higher value;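 also: tested at 1 µM final; 0% = mean of DMSO vehicle wells on each plate; positive means more glutamate uptake than control and negative means less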
# [9] = GFP-Q80 aggregate reduction, neuronal-like cells, cell-based, NGF-treated PC12, GFPQ80 (AID 1614); details: PC12 NGF-treated GFP-polyQ80 inclusion reduction;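 also: lower means fewer inclusions and 0 means no inclusions at all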
# [10] = 75Q-TubH aggregate inhibition, S. cerevisiae, yeast (AID 1616); details: S. cerevisiae 75Q-TubH polyglutamine aggregation suppression; stronger effect = higher value
# [11] = compounds altering circadian rhythm period length – cell-based, LOPAC library, luminescence reporter (AID 2774; call rule not given here;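 also: values are relative to mean of DMSO wells on each plate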); details: circadian reporter cells, at 7 µM, actives lie on both sides
# [12] = tested on: Hepatitis C virus NS3 helicase; test: blockers of NS3h binding to ssDNA – biochemical, fluorescence polarization, LOPAC1280 library, primary screen (AID 687035; in the data active = inhibition above about 37%); details: Purified HCV NS3 helicase, Cy5-dT15 ssDNA binding fluorescence polarization; stronger effect = higher value; concentration not given here
# [13] = compounds altering Cy5-DNA-NS3h complex signal – biochemical, LOPAC1280, artefact control for HCV NS3 helicase inhibitor project (AID 687037; call rule not given here); details: Cy5-DNA-NS3h complex fluorescence interference counterscreen
# [14] = tested on: Aerobactin synthetase IucA (Klebsiella pneumoniae); test: inhibition of K. pneumoniae IucA enzyme – biochemical, Tocris library, absorbance (AID 1345561; call rule not given here;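 also: 100% = enzyme without compound and 0% = no enzyme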); details: purified IucA enzyme assay, absorbance (OD) read-out; stronger effect = lower value;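 tested at 8 µM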
# [15] = viability loss in pontine glioma line – cell-based, SU-DIPG-XVII, MIPE5.0, CellTiter-Glo, qHTS, dose response (AID 1347060; cut-off not given, nearly all actives have AC50 up to about 26 µM); details: CellTiter-Glo ATP luminescence
# [16] = viability loss in pontine glioma line – cell-based, JHH-DIPG-1, MIPE4.0, CellTiter-Glo, qHTS, dose response (AID 1347062; cut-off not given, nearly all actives have AC50 up to about 27 µM); details: JHH-DIPG-1 viability, CellTiter-Glo ATP luminescence
# [17] = viability loss in pontine glioma line – cell-based, SU-DIPG-IV, MIPE4.0, CellTiter-Glo, qHTS, dose response (AID 1347063); details: CellTiter-Glo ATP luminescence;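 also: compound exposure lasted 48 hours before the viability readout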
# [18] = viability loss in pontine glioma line – cell-based, SU-DIPG-XXV, MIPE5.0, CellTiter-Glo, qHTS, dose response (AID 1347065; cut-off not given, nearly all actives have AC50 up to about 26 µM;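 also: cells exposed to compound for 48 hours before ATP readout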); details: CellTiter-Glo ATP luminescence
# [19] = growth inhibition of DIPG cells – cell-based, MIPE4.0 library, CellTiter-Glo luminescence, qHTS (AID 1347066); details: SU-DIPG-VI viability, CellTiter-Glo ATP luminescence;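 also: cells exposed to compound for 48 hours before readout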
# [20] = JHH-DIPG-1 glioma cell viability, MIPE5.0 library, CellTiter-Glo luminescence, qHTS (AID 1347067; cut-off not given, nearly all actives have AC50 up to about 26 µM;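 also: cells exposed to compound for 48 hours before readout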); details: JHH-DIPG-1 glioma viability, CellTiter-Glo ATP luminescence
# [21] = growth inhibition of DIPG cells – cell-based, MIPE5.0 library, qHTS (AID 1347068; cut-off not given, nearly all actives have IC50 up to about 30 µM;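 as to IC50: cells exposed to compound for 48 hours before viability readout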); details: SU-DIPG-XXV viability
# [22] = viability loss with induced miR-34 in A549 – imaging, A549 dox-inducible miR-34, nuclei and caspase counts, primary screen (AID 1347080;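 active = compounds whose cell count with miR-34 switched on is under 0.7 times the count with it off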); details: A549 miR-34 inducible, Hoechst nuclei count, 48 h
# [23] = blockers of cellular phospholipid synthesis – cell-based, LOPAC library, screen 4, primary screen (AID 1347384; call rule not given here); details: animal cells, phospholipid biosynthesis inhibition screen; at 10 µM
# [24] = biological target: Mitogen-activated protein kinase 7 (Homo sapiens) (UniProt Q13164); test: Gal4-ERK5 driven luciferase induction – cell-based, HTS, primary screen (AID 1508626;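 active = luciferase signal above three times the same-plate solvent-only control wells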;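 also: luciferase driven by Gal4-ERK5 fusion binding five Gal4 sites before minimal TATA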); details: HeLa Gal4-ERK5 transactivation, 18 h, at 5 µM, stronger effect = higher value
# Mitogen-activated protein kinase 7 (Homo sapiens), sequence (Q13164 whole entry, looked up, the tested form may be a part): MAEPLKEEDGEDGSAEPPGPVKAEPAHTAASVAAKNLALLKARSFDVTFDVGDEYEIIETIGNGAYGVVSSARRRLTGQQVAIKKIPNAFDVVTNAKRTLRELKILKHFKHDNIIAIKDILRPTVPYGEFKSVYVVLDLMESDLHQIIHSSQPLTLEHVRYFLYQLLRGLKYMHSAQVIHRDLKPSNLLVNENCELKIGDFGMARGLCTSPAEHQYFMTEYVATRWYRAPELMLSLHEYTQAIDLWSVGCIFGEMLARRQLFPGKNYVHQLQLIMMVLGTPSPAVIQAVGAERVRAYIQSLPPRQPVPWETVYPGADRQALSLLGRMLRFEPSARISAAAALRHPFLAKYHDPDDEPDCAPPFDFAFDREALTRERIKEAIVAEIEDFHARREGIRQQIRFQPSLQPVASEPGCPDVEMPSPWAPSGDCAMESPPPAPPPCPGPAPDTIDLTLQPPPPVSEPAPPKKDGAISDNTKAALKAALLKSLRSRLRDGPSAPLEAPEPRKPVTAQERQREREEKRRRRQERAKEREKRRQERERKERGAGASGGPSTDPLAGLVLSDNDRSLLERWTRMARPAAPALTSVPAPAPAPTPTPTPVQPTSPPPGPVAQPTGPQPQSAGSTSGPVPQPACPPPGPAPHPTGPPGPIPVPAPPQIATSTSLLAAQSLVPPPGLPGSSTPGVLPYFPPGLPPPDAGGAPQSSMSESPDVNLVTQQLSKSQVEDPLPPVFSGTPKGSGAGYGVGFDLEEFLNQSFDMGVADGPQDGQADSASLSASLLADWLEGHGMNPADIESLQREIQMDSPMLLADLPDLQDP
# [25] = galactose survival enhancers in mitochondrial complex I cybrids – cell-based, galactose medium, ATP luminescence, primary screen (AID 1645843;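 active = z-score of at least 1.8 in each of two replicates, scored against plate mean and spread of sample wells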;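 also: positive z means more ATP and so rescue of galactose-driven cybrid death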); details: complex I mutant cybrid cells, 72 h, stronger effect = higher value
# [26] = viability loss in pontine glioma line – cell-based, SU-DIPG-XIII, MIPE4.0, CellTiter-Glo, qHTS, dose response (AID 1347061; cut-off not given, nearly all actives have AC50 up to about 37 µM;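 also: cells exposed to compound for 48 hours before readout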); details: CellTiter-Glo ATP luminescence
# [27] = P. berghei load reduction in hepatocytes – cell-based, HepG2, luciferase luminescence, HepG2 viability, primary screen (AID 624349; in the data active = parasite load remaining mostly below about 12%, no sharp cut-off; inactive = mostly above about 10%;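 also: 100% = mean of DMSO negative control wells on the same plate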); details: P. berghei liver stage in HepG2, luciferase luminescence, concentration not given here; parasite load remaining: stronger effect = lower value; viability: measured here: HepG2 viability without parasites
# [28] = viability loss in pontine glioma line – cell-based, SU-DIPG-XIII, MIPE5.0, CellTiter-Glo, qHTS, dose response (AID 1347064; cut-off not given, nearly all actives have AC50 up to about 23 µM); details: CellTiter-Glo ATP luminescence
# [29] = biological target: NAD(+) hydrolase SARM1 (Homo sapiens) (UniProt Q6SZW1); test: blocking NAD cleavage by SARM1 SAM-TIR – cell lysate, NAD-Glo luminescence (AID 1508614;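 active = compound whose remaining NAD level is above about 45 nM, limit read from the data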;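 also: higher remaining NAD means stronger inhibition of SARM1 NADase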); details: SAM-TIR HEK293T lysate NADase, at 1 µM, stronger effect = higher value
# NAD(+) hydrolase SARM1 (Homo sapiens), sequence (Q6SZW1 whole entry, looked up): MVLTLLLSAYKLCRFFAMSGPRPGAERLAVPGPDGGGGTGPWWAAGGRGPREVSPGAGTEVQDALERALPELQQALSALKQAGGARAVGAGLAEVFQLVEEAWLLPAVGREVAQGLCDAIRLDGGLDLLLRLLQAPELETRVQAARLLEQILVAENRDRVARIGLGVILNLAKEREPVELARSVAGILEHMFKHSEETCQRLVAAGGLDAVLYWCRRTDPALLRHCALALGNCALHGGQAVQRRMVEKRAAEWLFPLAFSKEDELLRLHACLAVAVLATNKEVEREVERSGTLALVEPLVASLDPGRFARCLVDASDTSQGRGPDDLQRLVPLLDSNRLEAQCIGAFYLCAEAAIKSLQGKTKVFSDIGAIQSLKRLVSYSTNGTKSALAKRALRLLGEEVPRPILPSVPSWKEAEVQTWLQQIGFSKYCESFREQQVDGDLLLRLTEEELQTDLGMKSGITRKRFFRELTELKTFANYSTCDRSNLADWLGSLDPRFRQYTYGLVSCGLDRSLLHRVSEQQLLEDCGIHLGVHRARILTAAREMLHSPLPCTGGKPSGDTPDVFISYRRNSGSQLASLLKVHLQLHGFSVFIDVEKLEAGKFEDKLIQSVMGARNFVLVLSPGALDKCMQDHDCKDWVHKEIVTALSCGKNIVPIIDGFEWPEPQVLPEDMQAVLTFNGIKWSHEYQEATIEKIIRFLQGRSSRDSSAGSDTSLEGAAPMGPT
# [30] = measured here: epithelial PC-3E GFP cell survival
# [31] = measured here: mesenchymal TEM4-18 mCherry cell survival
# [32] = stronger effect = lower value, cell number ratio, induced over uninduced
# [33] = measured here: relative caspase fold change +Dox/-Dox
# [34] = measured here: total cells with miR-34 induction, stronger effect = lower value
# [35] = measured here: total cells without miR-34 induction
smiles,measurement,setting,value
CCC(C)[C@H]1O[C@]2(CC[C@@H]1C)C[C@@H]1C[C@@H](C/C=C(\C)[C@@H](OC3C[C@H](OC)C(O[C@H]4C[C@H](OC)[C@@H](O)[C@H](C)O4)[C@H](C)O3)[C@@H](C)/C=C/C=C3\COC4[C@H](O)C(C)=C[C@@H](C(=O)O1)[C@]34O)O2 (some centres not stated),red/green cell ratio (normalised),[1],0.84 (inactive)
same,normalised cell number,[1]; [30],1.17
same,normalised cell number,[1]; [31],0.97
NCCCCNCCCN,inhibition,[2],7.23%
same,score,[3],1
same,rescue above control,[4],-7.17
same,cytochrome c release ratio,[5],1.12
same,inhibition of aggregation,[6],57.8%
same,normalised LDH release,[7],0.936
same,glutamate uptake change,[8],-3.1%
same,inclusion score,[9],2
same,aggregation suppression score,[10],0.846
same,period change,[11],0.115 h (inactive)
same,inhibition,[12],-2% (inactive)
same,fluorescence ratio (interference),[13],1 (inactive)
same,red/green cell ratio (normalised),[1],0.89 (inactive)
same,normalised cell number,[1]; [30],0.98
same,normalised cell number,[1]; [31],0.87
same,remaining activity,[14],101% (inactive)
same,outcome,[15],inactive
same,outcome,[16],inactive
same,outcome,[17],inactive
same,outcome,[18],inactive
same,outcome,[19],inactive
same,outcome,[20],inactive
same,IC50,[21],1.18 nM (active)
same,fold change,[22]; [32],0.943 (inactive) and 0.936 (inactive)
same,fold change,[22]; [33],1.92 and 0.604
same,cell count,[22]; [34],9580 and 9960
same,cell count,[22]; [35],10200 and 10600
same,outcome,[23],inactive
same,luciferase signal,[24],48 AU (inactive)
same,z-score,[25],-0.635 (inactive) and -0.08 (inactive)
Oc1cc2c(cc1O)C1c3ccc(O)c(O)c3OCC1(O)C2 (configuration not stated),red/green cell ratio (normalised),[1],1.05 (inactive)
same,normalised cell number,[1]; [30],1.12
same,normalised cell number,[1]; [31],1.18
same,outcome,[26],inactive
same,outcome,[17],inactive
same,outcome,[19],inactive
same,outcome,[21],inactive
OC[C@@H](O)[C@@H](O)[C@H](O)[C@@H](O)CO,parasite load remaining,[27],34.8% (inactive)
same,viability,[27],97.5%
same,red/green cell ratio (normalised),[1],1.05 (inactive)
same,normalised cell number,[1]; [30],1.02
same,normalised cell number,[1]; [31],1.06
same,outcome,[15],inactive
same,outcome,[26],inactive
same,outcome,[16],inactive
same,outcome,[28],inactive
same,outcome,[18],inactive
same,outcome,[19],inactive
same,outcome,[20],inactive
same,outcome,[21],inactive
same,fold change,[22]; [32],0.939 (inactive)
same,fold change,[22]; [33],3.07
same,cell count,[22]; [34],11500
same,cell count,[22]; [35],12200
same,remaining NAD,[29],10 nM (inactive)
CN(C)CC[C@H](c1ccc(Cl)cc1)c1ccccn1,parasite load remaining,[27],101% (inactive) and 66.4% (inactive)
same,viability,[27],77.5% and 96.6%
same,red/green cell ratio (normalised),[1],1.35 (inactive)
same,normalised cell number,[1]; [30],0.95
same,normalised cell number,[1]; [31],1.28
same,outcome,[26],inactive
same,outcome,[16],inactive
same,outcome,[17],inactive
same,outcome,[19],inactive
same,fold change,[22]; [32],0.84 (inactive)
same,fold change,[22]; [33],2.94
same,cell count,[22]; [34],10500
same,cell count,[22]; [35],12500
same,luciferase signal,[24],80 AU (inactive)
